# TDP1 cell noCPT: qHTS for Inhibitors of human tyrosyl-DNA phosphodiesterase 1 (TDP1): qHTS in cells in absence of CPT | DT40 Tdp1-/- hTDP1 cells, no CPT, ATP luminescence, 48 h | hit rate 15% among 420,000 | Potency, µM (top dose mostly 46.2 µM), without a hit: at the top dose activity change, negative = growth inhibition, most hits filed as inhibitors; further: on the % scale 0 is the no-effect control and ±100 the full control effect; nearly all actives have a fitted effect of over 55% in size
#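 Seeded 400 DT40-hTDP1 cells/well (vehicle DMSO, no 20 nM CPT); pinned compounds; ≥48 hr at 37 °C; CellTiter-Glo luminescence as viability measure.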
# HT1080 IDH1KD tx: kills HT-1080 cells with IDH1 knockdown; HT-1080 IDH1 knockdown viability, ATP luminescence, 48 h; Potency, µM (titrated, usually from 46.1 µM), without a hit: top-dose activity, negative = toxicity, actives largely listed as cytotoxic; hit rate 2% among 360,000; AID 686971;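 further: 0% = DMSO wells and -100% = cell-free medium wells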
#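 HT-1080-IDH1KD cells (IDH1 knocked down), 750/well in RPMI with 5% FBS, treated with compound 48 h at 37 degrees C. Viability by CellTiter-Glo luminescence, normalised to DMSO and no-cell wells; concentration-response curves classed.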
# HepG2 viability: kills HepG2 cells in TGF-b inhibitor counter-screen. HepG2 CAGA-GFP viability, ATP luminescence, 18 h. Potency, µM (doses to about 46.1 µM), for inactives: at the top dose activity change, negative = cytotoxicity, hits mostly cytotoxic. hit rate 0.76% among 410,000. AID 588856
#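 HepG2 CAGA-GFP cells (1000/well, DMEM with 1% FBS) received compound, then TGF-beta at 500 pg/mL final, and were incubated 18 hours at 37 degrees C. Viability was read by CellTiter-Glo luminescence. Media-only wells were set as complete cell-killing and DMSO as no toxicity.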
# TDP1 cell CPT: growth inhibition of DT40 Tdp1-/-;hTDP1 cells with camptothecin (screen for TDP1 inhibitors) | chicken DT40 Tdp1-/-;hTDP1 cells + 20 nM CPT, ATP luminescence, 48 h | Potency, µM (highest dose often 46.2 µM), without a hit: top-dose activity change, negative = growth inhibition, most hits filed as inhibitors | hit rate 12% among 420,000 | AID 686979; further: on the % scale 0 is the no-effect control and ±100 the full control effect; nearly all actives have a fitted effect of over 55% in size
#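 Chicken DT40 Tdp1-/- cells complemented with human TDP1, 400 cells/well, exposed to compounds plus 20 nM camptothecin for at least 48 h at 37 C; viability read as ATP content by CellTiter-Glo luminescence.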
# HT1080NT lethal: kills 2HG-producing HT-1080-NT fibrosarcoma cells; HT-1080-NT fibrosarcoma viability, CellTiter-Glo ATP luminescence, 48 h; Potency, µM (titrated, usually from 46.1 µM), without a hit: top-dose activity, negative = less viability, most hits filed as cytotoxic; hit rate 1.6% among 360,000; AID 686970;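 further: NT is the 2HG producing partner of a matched IDH1 knockdown line; 0% = DMSO-treated cells and -100% = media-only wells without cells; nearly all actives have a fitted effect of over 55% in size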
#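 Luminescent CellTiter-Glo readout after 48 hours of compound exposure at 37 degrees C defined viability of HT-1080-NT cells. Activity was normalized to DMSO wells and cell-free media wells; concentration-response curves were fitted and assigned curve classes.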
# TGFb SMAD3 inh: blocks TGF-b signaling. HepG2 CAGA-GFP TGF-b/SMAD3 reporter, GFP fluorescence, 18 h; TGF-beta stimulated, 500 pg/mL final. Potency, µM (series often up to 46.1 µM), without a hit: top-dose activity, negative = inhibition, most hits filed as inhibitors. hit rate 1.2% among 410,000. AID 588855; further: on the % scale 0 is the no-effect control and ±100 the full control effect; nearly all actives have a fitted effect of over 65% in size
#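 HEPG2 CAGA-GFP, 1000 cells/well; 2 h settle, 37 C; cpd via pin tool; TGF-b 500 pg/mL final; 18 h, 37 C; GFP imaging ex488/em500-530; %Activity normalised to -TGF-b and +DMSO controls; CRC fit, curve class.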
# * = called active by the depositor; ? = inconclusive; / = not tested or not shown; [ ] = remark or other dose. Most compounds without a hit are left out; they make up all but 17% or so of the library. The call rests on the fitted dose curve; in most records, active means well fitted curve in the direction sought with a large enough effect; inconclusive means small, poorly fitted or top-dose-only effect, or another doubt; inactive means no such curve, though single readings can be large; an effect the other way counts as inactive or inconclusive. Potency means the concentration at half of the fitted maximal effect.
SMILES,TDP1 cell noCPT,HT1080 IDH1KD tx,HepG2 viability,TDP1 cell CPT,HT1080NT lethal,TGFb SMAD3 inh
C[C@H]1COC(=O)[C@H](Cc2ccc(F)cc2)CC/C=C/C[C@@H](CC(=O)N(CCO)Cc2ccccc2)C(=O)N1,18µM*,8%,-26%,23µM*,7%,?
Cc1ccc(C)c(S(=O)(=O)c2nnn3c2nc(N2CCN(C)CC2)c2sccc23)c1,?,/,-16%,16µM*,/,?
O=C1NC(=O)C(=Cc2ccc(-c3ccc(Cl)cc3)o2)C(=O)N1,8.2µM*,7%,-29%,5.8µM*,1%,?
Cc1ccc(OCC(=O)N2CCN(Cc3ccc(F)cc3)CC2)cc1,-22%,/,-30%,-10%,/,/
Cc1cccc(OC(=O)N2CCOCC2)c1,-1%,2%,-3%,-18%,3%,6%
[O-]c1ccccc1-[n+]1c(-c2ccccc2)cc(-c2ccccc2)cc1-c1ccccc1,2.1µM*,?,-19%,2.1µM*,/,?
Cc1cc(N2CCN(S(=O)(=O)c3ccc(Cl)cc3)CC2)c2ccccc2n1,21µM*,?,10µM*,23µM*,?,14µM*
CCC(COC(=O)NC)NC(=O)Oc1ccccc1 (configuration not stated),6%,9%,-2%,11%,10%,24%
CN1CC(C#N)C2(O)c3ccccc3CCC2C1 (configuration not stated),5%,-1%,-5%,4%,11%,0%
Cc1ccc(OC(=O)N(C)C[C@H]2OCc3cnnn3CCCC(=O)N([C@H](C)CO)C[C@@H]2C)cc1,?,-1%,-43%,?,2%,-3%
Cc1ccc(-n2c(C)cc(/C=C3/C(=O)NC(=O)N(C)C3=O)c2C)cc1,-15%,0%,-11%,-20%,-4%,-3%
CN(C)CCc1c[nH]c2cccc(OP(=O)(O)O)c12,3%[92.5 µM],/,/,10%[92.5 µM],/,/
Cc1cc(NC(=O)CCl)no1,18µM*,?,-37%,13µM*,?,?
Cc1ccc(CN2C(=O)CN=C(c3ccccc3)c3ccccc32)cc1,?,1%,6%,-25%,8%,-10%
c1cnc2ccc(C(c3nnnn3C3CCCCC3)N3CCN(C4CCCCC4)CC3)cc2c1 (configuration not stated),13µM*,6%,-10%,13µM*,1%,10%
[Cl][Pt+2][Cl].[NH-]C1CCCCC1[NH-] (configuration not stated),5.8µM*,-4%,-12%,2.3µM*,4%,-4%
Nc1ccccc1-[n+]1c(-c2ccccc2)cc(-c2ccccc2)cc1-c1ccccc1,5.8µM*,?,-18%,6.5µM*,?,?
CC(C)=CCc1c(O)cc2c(c1O)C(=O)CC(c1ccc(O)cc1)O2 (configuration not stated),23µM*,1%,-75%,16µM*,0%,?
Cc1ccc(N=Nc2c(O)[nH]c(=O)[nH]c2=O)cc1S(=O)(=O)Nc1ccc(Br)cc1,-1%,?,11%,-13%,?,9%
CCC(=NCc1ccco1)c1c(O)n(C2CCCCC2)c(=O)[nH]c1=O,?,-5%,-25%,23µM*,-14%,-11%
O=C1CC(N2CCC(n3c(=O)[nH]c4ccccc43)CC2)C(=O)N1c1ccc(F)cc1 (configuration not stated),-29%,10%,-4%,-13%,9%,11%
O=P(O)(O)Cc1c(Cl)cccc1Cl,-6%,?,-11%,4%,21%,16%
Clc1cccc(/C=N\Nc2nccs2)c1,4.6µM*,-14%,9%,15µM*,-6%,-23%
CN1C(=O)C(=Cc2coc3ccccc3c2=O)C(=O)N(C)C1=O,23µM*,10%,-7%,?,4%,1%
O=c1[nH]c(O)c(/C=C2/C=CC(c3cc(Cl)ccc3Cl)=N2)c(=O)[nH]1,6.5µM*,-8%,3%,5.8µM*,0%,-2%
SMILES,TDP1 cell noCPT,HT1080 IDH1KD tx,HepG2 viability,TDP1 cell CPT,HT1080NT lethal,TGFb SMAD3 inh
COc1ccc(C(=O)Oc2cccc3cccnc23)cc1S(=O)(=O)N1CCOCC1,3.3µM*,?,13µM*,?,-11%,13µM*
COc1cc(CN=Cc2c(O)n(Cc3ccccc3)c(=S)[nH]c2=O)cc(OC)c1,-22%,-10%,5%,0%,-7%,34%
CNC(=O)Oc1ccccc1C1CCCCC1,-22%,13%,-18%,?,-7%,-7%
O=C(Cc1ccccc1)c1ccccn1,?,17%,4%,?,5%,-7%
CC(C)c1oc(=O)cc2c1[C@@H](O)[C@H]1OC(=O)[C@@]3(C)CC[C@@H](O)[C@@]2(C)C13 (some centres not stated),5.2µM*,?,-25%,5.8µM*,?,2µM*
CC1(C)C(=O)C=C[C@@]2(C)C1CC(O)[C@]1(C)C2CC[C@@]2(C)C(c3ccoc3)OC(=O)C3O[C@]312 (some centres not stated),12µM*,/,/,13µM*,/,/
CCCOc1ccc(N2C(=O)CC(N3CC=C(c4ccccc4)CC3)C2=O)cc1 (configuration not stated),?,4%,17%,-12%,9%,1%
O=C(CN1CCCCC1)c1ccccc1,-15%,/,-16%,-27%,/,?
CCOc1ccc(CNC(=O)CCn2c(=O)oc3ccccc32)cc1,-7%,5%,0%,5%,-1%,25%
COc1ccc(CCn2c(NN=C3CCCCC3)nc3c2c(=O)[nH]c(=O)n3C)cc1,16µM*,-2%,-2%,?,-19%,10%
COC(=O)C1=C(c2ccc(OC)c(OC)c2)C[C@@H]2CC[C@H]1N2C(=O)N1CCCCC1,9.2µM*,6%,-9%,8.2µM*,13%,0%
CC[C@H](C)[C@@H]1NC(=O)CNC(=O)c2csc(n2)[C@H](C(C)(C)O)OC(=O)C(C)(C)[C@H](CCCC(C)(Cl)Cl)OC(=O)c2csc1n2,0.18µM*,0.073µM*,-36%,0.052µM*,2.1µM*,?

# Screens deposited in PubChem BioAssay by National Center for Advancing Translational Sciences (NCATS).
